In PubChem BioAssay one finds composite z-score and z-score data, which are given here for five compounds.

Assay [1] concerns PRMT1 (protein arginine N-methyltransferase 1). Nature of the assay: PRMT1 binders on small-molecule microarrays, primary screen, biochemical, small-molecule microarray, 635 nm fluorescence (AID 1088).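 Note: binding of Prmt1 protein to compounds spotted on small-molecule microarray slides.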 Conditions: small-molecule microarray binding, higher = more signal.
Assay [2] can be described thus: yeast growth modulation, basal conditions, primary screen, YJM789 clinical isolate, OD600, 24 h (AID 1089).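 Note: growth of clinical yeast isolate S. cerevisiae YJM 789 seeded 1000 cells per well; test concentration not given here.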 The following applies: S. cerevisiae YJM789 growth, higher = more signal, called active from +8 up or from −8 down.
A short description of assay [3]: fission yeast growth modulation, primary screen, strain 972, OD600, 24 h, no modulator (AID 1090).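 Note: basal condition with compound alone and no growth modifier present; test concentration not given here.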 The following applies: S. pombe 972 growth, higher = more signal, called active from +8 up or from −8 down.
Assay [4] is described as follows: S. cerevisiae growth modulation with rapamycin, primary screen, strain BY4716, OD600, 96 h (AID 1091). Note: test concentration not given here. The following applies: higher = more signal, called active from +8 up or from −8 down.
For assay [5], the target named is Torsin-1A-interacting protein 2 (Homo sapiens) (UniProt Q8NFQ8). Nature of the assay: LULL1 binders on small-molecule microarray, primary screen, cell lysate, human LULL1 lysate, 635/667 nm fluorescence (AID 1092).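 Note: probe is lysate of COS7 cells overexpressing human LULL1; score merges per-feature 667 nm fluorescence with signal-to-noise.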 The following applies: hLULL1 lysate binding, 635 nm fluorescence, higher = more signal.
The nature of assay [6]: E. coli growth modulation, two-sided OD650, primary screen, E. coli filamentation project, strain DRC41, 24 h (AID 1093).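 Note: MC1000 strain lacking acrAB efflux and sulA so SOS filamentation is blocked; test concentration not given here.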 Conditions: OD650, 24 h, higher = more signal, called active from +8 up or from −8 down.
Assay [7] is described as follows: small-molecule microarray binders of probe aLefty2, primary screen, biochemical, biotinylated probe, 635/667 nm fluorescence (AID 1094).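 Note: score merges spot fluorescence near 667 nm with spot signal-to-noise ratio.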 Conditions: higher = more signal.
Assay [8] has as its system Noggin (protein binding on small-molecule microarray). Nature of the assay: Noggin binders on small-molecule microarray, primary screen, biochemical, 635/667 nm fluorescence (AID 1095).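 Note: score merges 667 nm feature fluorescence with signal to noise over triplicate slides.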 Conditions: 635 nm fluorescence, higher = more signal.
Assay [9] addresses Neurogenic locus notch homolog protein 3 (Homo sapiens) (UniProt Q9UM47). Briefly: NOTCH3 binders on small-molecule microarray, primary screen, biochemical, 635/667 nm fluorescence (AID 1096). The following applies: NOTCH3 binding, 635 nm fluorescence, higher = more signal.
The nature of assay [10]: small-molecule microarray binders of probe aEGFR, primary screen, biochemical, biotinylated probe, 635/667 nm fluorescence (AID 1097).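 Note: probe is a biotinylated anti-EGFR antibody binding compounds printed on slides; score combines fluorescence near 667 nm and signal to noise of each spot.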 Conditions: higher = more signal.
Assay [11] has as its system Plasmodium falciparum Sir2 (PF13_0152, Sir2A). Briefly: pfSir2 binders on small-molecule microarrays, primary screen, biochemical, small-molecule microarray, 635 nm fluorescence (AID 1098).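 Note: score merges spot fluorescence intensity with its signal-to-noise ratio.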 Conditions: small-molecule microarray binding, fluorescence 635 nm; higher = more signal.
Assay [12] in a line: small-molecule microarray binders of probe aDKK1, primary screen, biochemical, biotinylated probe, 635/667 nm fluorescence (AID 1099).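 Note: score merges 667nm spot fluorescence with signal to noise across triplicate slides; reference of the scale not given here.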 Conditions: higher = more signal.
Assay [13] can be described thus: small-molecule microarray binders of probe aCHRDL2, primary screen, biochemical, biotinylated probe, 635/667 nm fluorescence (AID 1100). The following applies: higher = more signal.
Assay [14] can be described thus: splicing luciferase reporter signal modulators, primary screen, spliceosome inhibition project, cell-based, HEK293, splice +/- reporter (AID 1101).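 Note: HEK293 cells carrying a splicing-competent luciferase reporter gene; test concentration not given here.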 The following applies: luminescence, 24 h, higher = more signal, called active from +8 up or from −8 down. On the technique in general: A reporter such as luciferase makes a cellular process visible.
Assay [15] has as its target Fibroblast growth factor 10 (Homo sapiens) (UniProt O15520). Nature of the assay: FGF10 binders on small-molecule microarrays, primary screen, biochemical, small-molecule microarray, 635 nm fluorescence (AID 1102). The following applies: FGF10 binding, fluorescence 635 nm, higher = more signal.
Assay [16] relates to glycogen synthase kinase-3 (GSK3A per assay name; protocol says GSK3B). Briefly: GSK3 binders on small-molecule microarrays, primary screen, biochemical, small-molecule microarray, 635 nm fluorescence, GSK3A (AID 1103). Note: the record names both GSK3A and GSK3B. The following applies: small-molecule microarray binding, fluorescence 635 nm; higher = more signal.
Assay [17] addresses Epidermal growth factor receptor (Homo sapiens) (UniProt P00533). Briefly: EGFR binders on small-molecule microarrays, primary screen, biochemical, small-molecule microarray, 635 nm fluorescence (AID 1104).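 Note: score merges 667 nm emission intensity with spot signal to noise over triplicate slides.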 The following applies: EGFR binding, higher = more signal.
The target in assay [18] is Follistatin-related protein 3 (Homo sapiens) (UniProt O95633). Briefly: FSTL3 binders on small-molecule microarrays, primary screen, biochemical, small-molecule microarray, 635 nm fluorescence (AID 1105).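 Note: score merges emission near 667 nm and signal to noise per printed spot across three slides.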 The following applies: FSTL3 binding, higher = more signal.
For assay [19], the target named is Dickkopf-related protein 1 (Homo sapiens) (UniProt O94907). Nature of the assay: DKK1 binders on small-molecule microarrays, primary screen, biochemical, small-molecule microarray, 635 nm fluorescence scan (AID 1106).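 Note: score merges emission near 667 nm with signal to noise over three replicate slides.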 Conditions: DKK1 binding, higher = more signal.
The test system of assay [20] is Inhibin beta A chain (activin A). Briefly: INHBA (activin A) binders on microarrays, primary screen, biochemical, small-molecule microarray, 635 nm fluorescence scan (AID 1107).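 Note: mouse activin A protein probed at 4.33 µg/mL on printed slides; score merges bound-protein fluorescence near 667 nm with spot signal-to-noise.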 The following applies: small-molecule microarray binding, higher = more signal.

Activity calls are given as the source filed them.

Sequence of Torsin-1A-interacting protein 2 (Homo sapiens) (Q8NFQ8 whole entry, looked up): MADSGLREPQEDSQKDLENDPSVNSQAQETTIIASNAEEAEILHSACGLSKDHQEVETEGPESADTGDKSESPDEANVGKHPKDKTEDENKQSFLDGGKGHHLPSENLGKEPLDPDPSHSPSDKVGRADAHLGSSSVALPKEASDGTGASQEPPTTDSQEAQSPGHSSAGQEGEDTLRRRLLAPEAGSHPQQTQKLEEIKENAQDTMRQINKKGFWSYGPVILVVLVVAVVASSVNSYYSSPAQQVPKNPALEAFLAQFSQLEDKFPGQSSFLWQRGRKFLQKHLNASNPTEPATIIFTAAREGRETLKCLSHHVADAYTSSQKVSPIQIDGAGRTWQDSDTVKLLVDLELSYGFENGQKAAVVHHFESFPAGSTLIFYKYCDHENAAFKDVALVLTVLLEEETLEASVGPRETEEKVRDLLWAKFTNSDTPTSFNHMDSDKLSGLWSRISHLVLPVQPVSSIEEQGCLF
Sequence of Follistatin-related protein 3 (Homo sapiens) (O95633 whole entry, looked up): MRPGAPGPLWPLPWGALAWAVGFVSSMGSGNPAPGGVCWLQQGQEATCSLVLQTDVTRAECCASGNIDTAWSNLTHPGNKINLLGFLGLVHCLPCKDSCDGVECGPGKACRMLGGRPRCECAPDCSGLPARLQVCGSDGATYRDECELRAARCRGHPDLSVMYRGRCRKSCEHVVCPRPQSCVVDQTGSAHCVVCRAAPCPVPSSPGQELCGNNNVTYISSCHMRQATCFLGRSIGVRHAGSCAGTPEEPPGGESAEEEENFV
Sequence of Neurogenic locus notch homolog protein 3 (Homo sapiens) (Q9UM47 whole entry, looked up): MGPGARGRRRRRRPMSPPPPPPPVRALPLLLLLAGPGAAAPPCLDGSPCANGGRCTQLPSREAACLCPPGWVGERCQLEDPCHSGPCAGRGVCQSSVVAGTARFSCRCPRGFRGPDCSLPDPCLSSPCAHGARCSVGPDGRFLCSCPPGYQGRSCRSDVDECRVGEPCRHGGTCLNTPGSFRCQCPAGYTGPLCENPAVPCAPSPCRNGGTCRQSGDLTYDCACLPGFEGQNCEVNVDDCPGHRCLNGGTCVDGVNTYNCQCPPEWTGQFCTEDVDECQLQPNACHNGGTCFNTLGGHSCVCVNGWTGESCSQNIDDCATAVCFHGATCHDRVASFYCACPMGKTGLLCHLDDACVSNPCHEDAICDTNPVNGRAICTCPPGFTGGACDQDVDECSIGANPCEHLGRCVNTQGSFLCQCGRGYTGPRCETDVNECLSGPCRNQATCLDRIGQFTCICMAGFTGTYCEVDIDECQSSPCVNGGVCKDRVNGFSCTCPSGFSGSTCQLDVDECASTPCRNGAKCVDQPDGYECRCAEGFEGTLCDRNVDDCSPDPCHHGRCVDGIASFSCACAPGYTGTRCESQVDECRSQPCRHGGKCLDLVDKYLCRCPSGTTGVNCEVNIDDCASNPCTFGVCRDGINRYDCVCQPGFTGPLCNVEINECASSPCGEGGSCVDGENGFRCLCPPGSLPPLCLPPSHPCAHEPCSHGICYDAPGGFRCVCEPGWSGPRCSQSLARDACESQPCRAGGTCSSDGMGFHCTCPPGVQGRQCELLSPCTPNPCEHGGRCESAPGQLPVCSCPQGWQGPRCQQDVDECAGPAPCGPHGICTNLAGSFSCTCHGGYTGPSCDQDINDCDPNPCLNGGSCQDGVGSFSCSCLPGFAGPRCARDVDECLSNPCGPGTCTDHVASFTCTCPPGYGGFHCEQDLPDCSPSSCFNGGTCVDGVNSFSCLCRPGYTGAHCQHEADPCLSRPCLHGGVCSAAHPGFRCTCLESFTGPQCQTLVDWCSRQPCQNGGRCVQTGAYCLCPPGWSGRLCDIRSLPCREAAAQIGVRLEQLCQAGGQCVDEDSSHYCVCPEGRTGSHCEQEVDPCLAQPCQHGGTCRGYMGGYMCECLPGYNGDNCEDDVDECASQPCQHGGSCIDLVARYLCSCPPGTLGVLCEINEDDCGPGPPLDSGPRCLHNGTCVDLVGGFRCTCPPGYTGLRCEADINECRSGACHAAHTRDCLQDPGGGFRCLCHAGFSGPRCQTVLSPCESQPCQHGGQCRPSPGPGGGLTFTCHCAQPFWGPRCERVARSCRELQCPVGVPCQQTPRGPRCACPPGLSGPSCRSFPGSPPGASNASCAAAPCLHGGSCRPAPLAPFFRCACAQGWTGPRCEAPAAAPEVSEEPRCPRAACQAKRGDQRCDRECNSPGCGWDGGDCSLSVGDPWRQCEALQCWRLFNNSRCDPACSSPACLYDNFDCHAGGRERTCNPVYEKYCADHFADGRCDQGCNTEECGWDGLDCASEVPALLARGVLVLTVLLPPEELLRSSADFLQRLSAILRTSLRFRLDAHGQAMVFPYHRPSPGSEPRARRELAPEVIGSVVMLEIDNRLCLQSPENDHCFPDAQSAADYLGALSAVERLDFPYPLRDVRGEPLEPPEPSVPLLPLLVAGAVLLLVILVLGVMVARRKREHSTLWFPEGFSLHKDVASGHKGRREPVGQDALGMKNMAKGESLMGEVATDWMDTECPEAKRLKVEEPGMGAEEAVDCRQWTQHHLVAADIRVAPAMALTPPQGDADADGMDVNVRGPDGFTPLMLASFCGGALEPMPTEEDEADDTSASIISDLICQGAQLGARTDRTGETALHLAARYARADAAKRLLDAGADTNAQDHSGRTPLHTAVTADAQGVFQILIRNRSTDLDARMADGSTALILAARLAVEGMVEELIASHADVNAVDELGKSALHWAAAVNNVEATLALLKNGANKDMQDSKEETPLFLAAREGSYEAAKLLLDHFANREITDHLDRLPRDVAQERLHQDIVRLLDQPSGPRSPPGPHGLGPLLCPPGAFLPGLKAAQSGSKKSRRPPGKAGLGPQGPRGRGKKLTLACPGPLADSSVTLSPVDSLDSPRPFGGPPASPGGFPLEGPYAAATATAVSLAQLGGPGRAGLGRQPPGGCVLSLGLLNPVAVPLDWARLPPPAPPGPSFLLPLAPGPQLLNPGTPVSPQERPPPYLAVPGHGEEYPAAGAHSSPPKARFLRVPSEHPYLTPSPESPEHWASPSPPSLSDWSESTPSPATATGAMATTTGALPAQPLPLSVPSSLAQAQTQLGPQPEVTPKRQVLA
Sequence of Fibroblast growth factor 10 (Homo sapiens) (O15520 whole entry, looked up): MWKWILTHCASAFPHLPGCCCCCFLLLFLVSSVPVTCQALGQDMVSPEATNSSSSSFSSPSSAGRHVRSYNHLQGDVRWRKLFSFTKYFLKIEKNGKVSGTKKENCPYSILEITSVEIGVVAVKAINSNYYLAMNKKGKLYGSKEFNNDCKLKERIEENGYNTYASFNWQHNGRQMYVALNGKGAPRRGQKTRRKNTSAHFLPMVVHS
Sequence of Epidermal growth factor receptor (Homo sapiens) (P00533 whole entry, looked up): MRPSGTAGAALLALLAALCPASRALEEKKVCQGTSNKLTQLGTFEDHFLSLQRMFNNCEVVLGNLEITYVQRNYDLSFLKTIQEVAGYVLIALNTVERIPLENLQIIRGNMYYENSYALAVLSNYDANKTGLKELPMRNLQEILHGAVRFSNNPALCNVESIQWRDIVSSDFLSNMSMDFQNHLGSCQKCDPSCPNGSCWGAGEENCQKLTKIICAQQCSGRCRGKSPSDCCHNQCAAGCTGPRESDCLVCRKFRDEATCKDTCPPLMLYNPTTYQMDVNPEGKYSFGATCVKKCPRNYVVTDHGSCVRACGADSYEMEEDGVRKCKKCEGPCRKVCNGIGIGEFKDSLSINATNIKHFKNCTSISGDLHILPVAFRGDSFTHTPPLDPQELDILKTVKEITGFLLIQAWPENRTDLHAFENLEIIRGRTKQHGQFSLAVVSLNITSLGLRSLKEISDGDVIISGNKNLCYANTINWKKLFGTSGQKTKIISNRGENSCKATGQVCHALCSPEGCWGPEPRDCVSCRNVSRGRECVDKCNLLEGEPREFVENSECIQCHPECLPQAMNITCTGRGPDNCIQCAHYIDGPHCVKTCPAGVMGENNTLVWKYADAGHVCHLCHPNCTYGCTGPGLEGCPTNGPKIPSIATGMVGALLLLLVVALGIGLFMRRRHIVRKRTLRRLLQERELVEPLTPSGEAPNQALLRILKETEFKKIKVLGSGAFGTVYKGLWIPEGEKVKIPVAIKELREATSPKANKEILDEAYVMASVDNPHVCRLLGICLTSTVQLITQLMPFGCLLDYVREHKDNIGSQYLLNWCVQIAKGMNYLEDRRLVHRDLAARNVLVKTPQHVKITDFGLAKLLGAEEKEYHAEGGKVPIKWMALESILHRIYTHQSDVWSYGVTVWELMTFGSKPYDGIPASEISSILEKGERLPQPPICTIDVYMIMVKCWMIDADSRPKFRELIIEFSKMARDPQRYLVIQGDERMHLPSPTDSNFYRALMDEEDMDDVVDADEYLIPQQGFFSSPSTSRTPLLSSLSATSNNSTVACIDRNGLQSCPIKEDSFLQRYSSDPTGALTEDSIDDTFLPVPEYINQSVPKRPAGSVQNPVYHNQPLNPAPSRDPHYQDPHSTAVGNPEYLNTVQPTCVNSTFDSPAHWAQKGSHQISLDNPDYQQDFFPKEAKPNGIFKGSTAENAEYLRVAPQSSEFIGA
Sequence of Dickkopf-related protein 1 (Homo sapiens) (O94907 whole entry, looked up): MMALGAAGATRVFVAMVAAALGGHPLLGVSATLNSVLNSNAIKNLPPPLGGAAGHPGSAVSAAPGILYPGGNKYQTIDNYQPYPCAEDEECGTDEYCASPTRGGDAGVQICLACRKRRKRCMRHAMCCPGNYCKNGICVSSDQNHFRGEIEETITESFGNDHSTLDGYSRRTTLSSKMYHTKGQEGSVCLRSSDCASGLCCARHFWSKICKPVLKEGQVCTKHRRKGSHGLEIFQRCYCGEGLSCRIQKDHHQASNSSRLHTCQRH

`CCCNC(=O)OC[C@H]1O[C@H](CCON=C(C)CCC(=O)OC[C@H]2O[C@H](c3ccccc3)C=C[C@@H]2Oc2ccc(OC)cc2)C=C[C@@H]1Oc1ccc(OC)cc1`: the composite z-score in assay [1] is -1.37; in assay [5], -1.09; in assay [7], -0.0982; in assay [8], -0.184; in [9], -0.619; in [10], -0.042. For the same compound, the composite z-score is 0.452 in assay [11]; -0.183 in [12]; -0.207 in assay [13]; -0.445 in assay [15]; -1.49 in assay [16]; -0.239 in assay [17]. Besides, the composite z-score in assay [18] is -0.31; in assay [19] it was 0.0289; in [20] it was 0.844. Moreover, the z-score was -1.66 (inactive) in assay [2]; 0.702 (inactive) in [3]; -0.59 (inactive) in [4]; 0.0967 (inactive) in assay [6]; 0.358 (inactive) in assay [14].
Take `C=CC1=C[C@H](O)[C@@H]2O[C@@H]2C12OCCCO2`: the composite z-score was -0.12 in assay [1]; -0.119 in assay [5]; -0.244 in [7]; 0.412 in [8]; -0.239 in assay [9]; 0.009 in assay [10]. For the same compound, the composite z-score in assay [11] was 0.139; in assay [12], -0.296; in assay [13], -0.136; in [15] it was 0.351; in assay [16], 1.03; in assay [17], -0.547. Moreover, the results for the composite z-score in assay [18], in assay [19] and in assay [20] were -0.0047, -0.137 and 0.551, respectively. The z-score was -0.532 (inactive) in assay [2]; 0.199 (inactive) in [3]; -0.138 (inactive) in [4]; -0.0339 (inactive) in assay [6]; 0.404 (inactive) in assay [14].
For the compound `CCOC(=O)[C@H](CC(C)C)NC(=O)CCC1CC(OC(=O)NCc2cccc3ccccc23)CC2(CCCC(COC(=O)NCc3cccc(C(F)(F)F)c3)O2)O1` (stereo not given in full), the composite z-score was 0.221 in assay [1]; 0.135 in assay [5]; -0.251 in assay [7]; 0.582 in [8]; 0.359 in [9]; -0.137 in assay [10]. Besides, the composite z-score in [11] was 0.0007; in assay [12], -0.167; in [13] it was -0.346; in [15], 0.475; in assay [16] it was 0.362; in [17], 0.508. The composite z-score was 0.346 in assay [18], 0.491 in [19] and -0.0188 in [20]. The z-score in assay [2] is 0.533 (inactive); in assay [3] it was 0.171 (inactive); in [4], 0.289 (inactive); in assay [6], 0.294 (inactive); in assay [14], -0.349 (inactive).
Take `CCc1cc2c(nc1CC)CCN(CCC(C)=NOC[C@H]1O[C@H](c3ccccc3)C=C[C@@H]1Oc1ccc(OC)cc1)C2`: the composite z-score in [1] was 0.841; in [5], 0.825; in [7] it was -0.164; in assay [8], 0.0346; in [9], 0.215; in [10], -0.0549. Further, the composite z-score in [11] was 0.507; in assay [12] it was 0.46; in assay [13] it was 0.0691; in assay [15], -0.344; in [16], -0.26; in assay [17] it was -0.0924. Further, the results for the composite z-score in assay [18], in assay [19] and in [20] were -0.0668, -0.159 and 0.813, respectively. For the same compound, the z-score in assay [2] was -0.837 (inactive); in assay [3], -5.85 (inactive); in assay [4] it was -0.473 (inactive); in assay [6] it was -0.782 (inactive); in assay [14], -1.47 (inactive).
Turning to `COc1ccc(C#C[C@@H]2C=C[C@H](OC(C)=O)[C@@H](COC(C)=O)O2)cc1`, the composite z-score in assay [1] was 0.474; in [5], 0.387; in assay [7], 0.0164; in [8], 0.622; in assay [9] it was 0.493; in [10], -0.122. Further, the composite z-score in [11] is 0.647; in assay [12], -0.174; in [13], -0.289; in [15], 0.465; in assay [16] it was 0.185; in assay [17], 0.586. In addition, the composite z-score turned out to be 0.842 in assay [18], 0.476 in assay [19] and 1.18 in [20]. Also, the z-score in assay [2] is -0.551 (inactive); in assay [3], -2.35 (inactive); in assay [4] it was -0.451 (inactive); in assay [6], 1.04 (inactive); in [14], -0.613 (inactive).
